Screening results: PubChem, National Center for Advancing Translational Sciences (NCATS)
Menin MLL FP TR – inhibitors of human menin-MLL interaction, mutant MLL peptide | Menin + Texas Red MLL mutant peptide, fluorescence polarization | Potency, µM (highest dose often 61.6 µM), without a hit: at the highest dose FP activity change, negative = inhibition, actives largely listed as inhibitors | actives 0.23% (n = 270,000) | AID 1768; active means well fitted inhibition curve with a large enough effect in the polarisation, with a control signal flat, not every such curve was filed as active; inconclusive means small, poorly fitted or top-dose-only effect, or effect the other way, or a change in a side signal; inactive means no such curve, though single readings can be large or run the other way; the % refers to the polarisation; further: potency means the concentration at half of the fitted maximal effect; % of control where 0% means no effect
Target sequence (O00255 whole entry, looked up): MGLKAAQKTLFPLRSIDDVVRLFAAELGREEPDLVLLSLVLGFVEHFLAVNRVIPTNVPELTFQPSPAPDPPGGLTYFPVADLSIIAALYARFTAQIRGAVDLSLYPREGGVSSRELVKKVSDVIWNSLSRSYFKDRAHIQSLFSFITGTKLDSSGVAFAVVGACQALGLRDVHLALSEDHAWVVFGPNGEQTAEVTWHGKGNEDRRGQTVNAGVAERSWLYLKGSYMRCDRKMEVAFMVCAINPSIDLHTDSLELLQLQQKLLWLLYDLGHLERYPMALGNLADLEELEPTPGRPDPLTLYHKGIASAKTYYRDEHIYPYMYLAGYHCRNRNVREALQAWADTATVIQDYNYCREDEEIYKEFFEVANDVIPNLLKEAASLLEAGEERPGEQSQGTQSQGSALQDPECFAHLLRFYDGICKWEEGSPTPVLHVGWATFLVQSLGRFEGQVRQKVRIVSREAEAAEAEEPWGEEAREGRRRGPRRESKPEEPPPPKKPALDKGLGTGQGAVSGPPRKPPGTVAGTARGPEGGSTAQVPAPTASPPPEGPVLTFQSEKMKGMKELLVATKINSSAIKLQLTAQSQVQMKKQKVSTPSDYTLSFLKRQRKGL
MLL CXXC-DNA inh – MLL CXXC-DNA interaction inhibition | actives 0.037% (n = 290,000) | MLL-CXXC / FITC-HOXA9 DNA fluorescence polarization | Q03164 | Potency, µM (doses to about 115 µM), without a hit: top-dose activity change, negative = inhibition, actives largely listed as inhibitors; active means well fitted inhibition curve with a large enough effect in the polarisation, with a control signal flat, not every such curve was filed as active; inconclusive means small, poorly fitted or top-dose-only effect, or effect the other way, or a change in a side signal; inactive means no such curve, though single readings can be large or run the other way; the % refers to the polarisation; further: potency means the concentration at half of the fitted maximal effect
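Fluorescence polarization: 7 uM MLL-CXXC (stock) preincubated 5 min with compounds, then 50 nM fluorescein-HOX-A9 DNA (stock) added; 30 min ambient. Buffer 50 mM Tris-HCl pH 7.5, 50 mM NaCl, 1 mM DTT, 0.05% BSA.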
Epigenetic derep – regulators of epigenetic silencing causing reporter derepression in mouse cells; actives 0.2% (n = 280,000); Potency, µM (doses to about 53.9 µM), without a hit: at the highest dose GFP activation, hits mostly activators; murine LDR cells, GFP reporter derepression, 30 h; AID 1865; active means well fitted activation curve with a large enough effect; inconclusive means small, poorly fitted or top-dose-only effect; further: potency means the concentration at half of the fitted maximal effect; % of control where 0% means no effect; nearly all actives have a fitted effect of over 60% in size
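Murine LDR cells carrying a silenced, genomically integrated CMV-driven GFP reporter were exposed to compound for 30 hours at 37 C. After PBS washes, GFP-positive cells (20–120 um objects) were counted by laser-scanning microplate cytometry.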
PINK1 expr mod – changes PINK1 expression; PINK1 immunofluorescence, high-content cytometry, 24 h; Potency, µM (doses to about 76.6 µM), for the others: at the top dose activation (PINK1 increase), actives largely listed as activators; actives 0.2% (n = 410,000); AID 624263; active means well fitted activation curve with a large enough effect; inconclusive means small, poorly fitted or top-dose-only effect; cell line not stated here; further: potency means the concentration at half of the fitted maximal effect; % of control where 0% means no effect; nearly all actives have a fitted effect of over 65% in size
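Measures PINK1 amount and localization on or inside mitochondria by immunofluorescence. Stable cells get compounds at 5 concentrations for 24 hours before fixation and staining; CCCP controls included.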
ClpP mod – qHTS Assay for Activators of ClpP; ATP-dependent Clp protease proteolytic subunit (Bacillus subtilis (strain 168)), P80244; purified B. subtilis ClpP, FRET peptide cleavage, 20 min; Potency, µM (top dose mostly 57.5 µM), for the others: top-dose activity change, negative = active; actives 1.9% (n = 340,000); AID 651965, 2013; active means well fitted falling curve with a large enough effect; inconclusive means small, poorly fitted or top-dose-only effect; inactive means no such curve, though single readings can be large or run the other way; further: potency means the concentration at half of the fitted maximal effect; the source files actives as falling curves though it sought activators and does not explain the sign; nearly all actives have a fitted effect of over 65% in size
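FRET quenching reversal measured ClpP activation: 10 microg/mL B. subtilis ClpP at pH 8 with the FRET-FV decapeptide, read at 430 nm after 320 nm excitation. The 20-min minus 0-min signal was scaled between DMSO/no-enzyme wells and ADEP (5.8 microM final).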
Menin-MLL FL inh – menin-MLL binding inhibition, fluorescein peptide; FP activity change, % at 61.4 µM; 290,000 tested, under 10 active; Fluorescence polarization, fluorescein-MLL peptide displacement from menin; active means well fitted curve in the direction sought with a large enough effect in the polarisation, not every such curve was filed as active; inconclusive means small, poorly fitted or top-dose-only effect, or effect the other way, or a change in a side signal; inactive means no such curve, though single readings can be large or run the other way; the % refers to the polarisation; further: % of control where 0% means no effect
* hit, by the source's call; ? = inconclusive; nt = not tested or not shown; [ ] = dose if it differs, or a comment. Compounds with a hit are over-represented: about 1.9% of the library has one in this group of screens.

SMILES	Menin MLL FP TR	MLL CXXC-DNA inh	Epigenetic derep	PINK1 expr mod	ClpP mod	Menin-MLL FL inh
CC(C)c1c(C(=O)N(C)C2CCN(C)CC2)cnn1-c1nccc(-c2ccco2)n1	nt	nt	nt	2%	nt	nt
O=c1c2c(nc3cc(-c4ccccc4)[nH]n13)CCC2	-5%	0%	0%	3%	11µM*	-1
COc1cc(-c2nc3ccc4ccccc4c3c3c2CCC3)cc(OC)c1OC	?	2%	0%	-1%	25µM*	7
COc1cc(CNc2ccc(N3CCCC3)cc2)cc(Cl)c1OC	28µM*	38%	1%	7%	nt	-1
COCCn1c(N)c(C(=O)OCc2ccccc2)c2nc3ccccc3nc21	?	-3%	-2%	2%	7.9µM*	3
O=C1c2ccccc2NC(c2ccc(Cl)cc2Cl)N1O (stereo unspecified)	5%	5%	0%	2%	3%	1
Cc1oc(-c2cccc(NC(=O)c3ccccn3)c2)nc1CNC(=O)c1cc(F)c(F)cc1F	nt	nt	nt	-1%	nt	nt
Cc1cccc(CNCCn2cc(C(=O)Nc3ccccc3)nn2)c1	nt	nt	nt	-1%	nt	nt
CSc1ccc(-c2ccc(C(=O)NCC3CCCO3)c(N3CCC(O)CC3)n2)cc1 (stereo unspecified)	nt	nt	nt	1%	nt	nt
CCCCOc1ncnc2c1[nH]c1ccc(OCC)cc12	8%	5%	0%	-1%[38.3 µM]	-29%	2
CCc1ccc(Oc2nc3c(C)cccn3c(=O)c2/C=C(\C#N)c2nc3ccccc3[nH]2)cc1	nt	nt	11µM*	?	-4%	nt
O=C1CN(C(=O)COC(=O)c2ccccc2NCc2ccco2)c2ccccc2N1	nt	11%	0%	1%	25µM*	-1
Fc1ccc(-c2nc(-c3cccs3)no2)cc1	nt	9%	2%	5%	1%	0
CC1=CC(O)=NS(=O)(=O)O1	nt	nt	nt	0%	0%	nt
COC(=O)c1ccc(Cn2ccc(=O)[nH]c2=O)cc1	nt	nt	nt	-2%	14µM*	nt
CCN1CCc2c(sc(NC(=O)Nc3ccc(Cl)c(Cl)c3)c2C(N)=O)C1	?	?	?	14µM*	-4%	nt
CN1C(=O)c2ccccc2N(C)C1c1ccc2c(c1)OCO2 (stereo unspecified)	-3%	-10%	0%	4%	25µM*	-1
O=c1[nH]c2cc3c(cc2cc1CN(Cc1nnnn1C1CCCC1)C1CCCC1)OCCO3	-6%	0%	-2%	5%[38.3 µM]	32µM*	-12
Cc1cc(C)cc(Oc2nc3c(C)cccn3c(=O)c2/C=C(\C#N)c2nc3ccccc3[nH]2)c1	nt	nt	7.1µM*	?	-3%	nt
COC(=O)c1ccn(CSc2cc(Cl)ccc2Cl)n1	nt	nt	nt	-1%	0%	nt
COc1cccc(NC(=O)Cn2c(=O)n(-c3ccc(Cl)cc3)c(=O)c3sc4ccccc4c32)c1	nt	nt	9%	4%	32µM*	nt
CN(C)/C=C1\C(=O)ON=C1c1ccccc1	-4%	-3%	-2%	1%	nt	-2
CC(C)(C)n1nnnc1C(c1cc2cc3c(cc2[nH]c1=O)OCO3)N1CCN(c2ccccc2)CC1 (stereo unspecified)	11%	-5%	-1%	-5%[38.3 µM]	22µM*	1
Cc1ccccc1NC(=S)NCCC(c1ccccc1)c1ccccc1	2%	10%	0%	20%	13µM*	1
CCCCC(=O)Nc1ccc2oc(-c3cccnc3)nc2c1	-9%	-10%	-1%	0%	18µM*	0
SMILES	Menin MLL FP TR	MLL CXXC-DNA inh	Epigenetic derep	PINK1 expr mod	ClpP mod	Menin-MLL FL inh
Oc1c(C(Nc2ccccn2)c2ccccc2F)ccc2cccnc12 (stereo unspecified)	nt	nt	3%	1%	1%	nt
CCc1ccc(CNC(=O)c2ccc(Cn3c(=O)c4cccn4c4cccnc43)cc2)cc1	nt	nt	4%	-1%	15%	nt
CC(=O)c1cc2c(cc1NC(=O)C1CN(C(C)=O)c3ccccc3O1)OCO2 (stereo unspecified)	nt	nt	nt	-1%	20µM*	nt
Cc1cccc(S(=O)(=O)c2c(N)n(/N=C/c3ccccc3)c3nc4ccccc4nc23)c1	-19%	37%	1%	-1%	?	4
Cc1ccccc1NC(=O)Cc1c(O)c2ccccc2[nH]c1=O	8%	0%	-1%	1%[38.3 µM]	16µM*	0
O=C(O)c1ccccc1-c1ccccc1C(=O)NCc1ccccc1F	16%	-1%	nt	0%	8.9µM*	-5
Cc1cccc(CNC(=O)c2cnn(-c3nccc(-c4cccs4)n3)c2C2CC2)n1	nt	nt	nt	-1%	nt	nt
Cc1nc(-c2coc3c(CN(C)C)c(O)ccc3c2=O)cs1	?	6%	2%	4%[38.3 µM]	32µM*	2
CC(=O)N1CCc2nc3ccccc3cc21	nt	nt	nt	0%	?	nt
Cc1cccc(NC(=O)c2ccoc2C)n1	6%	3%	6%	-2%	28µM*	4
CSc1ccc(CCNC(=O)c2cc(C)nn2-c2ccccc2)cc1	nt	-3%	-1%	6%	6%	2
Cc1ccc(S(=O)(=O)N2[C@H](CC(=O)c3ccccc3)OC[C@@H]2C(C)C)cc1	nt	nt	nt	nt	-1%	nt
CC1CCCN(c2nc3nonc3nc2Nc2ccccc2F)C1 (stereo unspecified)	-7%	-8%	1%	2%	3%	-1
COc1ccc(CC(=O)Nc2cc3oc4ccccc4c3cc2OC)cc1	17%	5%	-2%	2%	-20%	-1
Cc1cc(NC(=O)CSc2nc(N)c(NC(=O)c3ccccc3F)c(=O)[nH]2)no1	nt	-7%	nt	8%	16µM*	nt
COc1cc(/C=N/N2CCN(c3ccccc3OC)CC2)ccc1OC(C)=O	-25%	1%	nt	-1%	28µM*	1
Cc1ccc(N2CCN(C(=O)NCc3noc4ccc(C)cc34)CC2)c(C)c1	nt	nt	8%	-1%	1%	nt
